Inconclusive results are not listed. The source made the active and inactive calls. Calls follow the shape of the dose curve; as a rule, active = well fitted inhibition curve with a large enough effect; inconclusive = small, poorly fitted or top-dose-only effect; inactive = no such curve, though single readings can be large or run the other way.
molecular target: N-terminal Xaa-Pro-Lys N-methyltransferase 1 (Homo sapiens) (UniProt Q9BV86); assay: Orthogonal qHTS for Inhibitors of N-terminal methyltransferase 1 (NTMT1): ThioGlo Assay; settings: NTMT1 SAHH-coupled ThioGlo fluorescence, 30 min; series mostly up to 84.5 µM
Procedure, shortened: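 125 nM NTMT1 pre-incubated 1 min at room temperature with titrated compounds, then 100 uM SAM, 10 uM SAHH and 15 uM ThioGlo3 (final) added. Fluorescence (ex 340/em 450 nm) read before and after 30 min in the dark, normalized to the initial background.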

Chain of N-terminal Xaa-Pro-Lys N-methyltransferase 1 (Homo sapiens) (Q9BV86 whole entry, looked up): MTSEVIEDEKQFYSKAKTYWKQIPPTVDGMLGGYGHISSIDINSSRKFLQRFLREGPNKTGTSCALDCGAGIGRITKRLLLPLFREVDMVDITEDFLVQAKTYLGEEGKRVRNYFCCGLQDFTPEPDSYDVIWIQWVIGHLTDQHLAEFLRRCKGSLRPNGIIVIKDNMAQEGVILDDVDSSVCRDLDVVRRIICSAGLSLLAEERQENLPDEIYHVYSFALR

Row | Compound | Potency
1 | COc1cccc(C2=Nn3c(nnc3-c3ccccc3C)SC2)c1 | 27.4 µM (active)
2 | COc1c(C(C)C)c(O)c(O)c2c1C(OC)[C@H]1OC(=O)[C@@]23CCCC(C)(C)[C@H]13 (some centres undefined) | 6.1 µM (active)
3 | COc1ccc(C2=Nn3c(nnc3-c3ccccc3Cl)SC2)cc1OC1CCCC1 | inactive
4 | CN=c1nc(-c2ccccc2)n(-c2ccccc2)s1 | 5.55 µM (active)
5 | COc1cc2c(NC3CCN(C(C)C)CC3)nc(N3CCCN(CC4CCCCC4)CC3)nc2cc1OCCCN1CCCCC1 | inactive
6 | CCn1c(=O)c(-c2ccn[nH]2)cc2c(C)nc(N)nc21 | 49.4 µM (active)
7 | C[C@]12CC[C@@H]3c4ccc(O)c(O)c4CC[C@H]3[C@@H]1CCC2=O | 17.5 µM (active)
8 | COc1cc2c(NC3CCN(CC4CCCCC4)CC3)nc(N3CCCN(C(C)C)CC3)nc2cc1OCCCN1CCCCC1 | 12.3 µM (active)
9 | COc1ccc(C2=Nn3c(nnc3-c3ccccc3C)SC2)cc1OC | 34.5 µM (active)
10 | COc1ccc(-c2nnc3n2N=C(c2c(OC)cccc2OC)CS3)cc1OC | inactive
11 | Cc1ccc(NC(=O)N2CCN(c3nc(N)nc4sc(-c5cccnc5)nc34)CC2)cc1 | 24.8 µM (active)
12 | Cc1ccc(S(=O)(=O)Nc2cnccc2C(=O)Nc2nc(-c3cccc(C)c3)cs2)cc1 | inactive
13 | COc1ccc2nc(-c3cc(OC)c(OC)c(OC)c3)cc(C(=O)NCC(=O)Nc3ccc(C(C)=O)cc3)c2c1 | 31.2 µM (active)
14 | N#Cc1ccc(Nc2nc(-c3ccc(O)cc3O)cs2)cc1C(F)(F)F | 49.4 µM (active)
15 | COc1cc(N2CCN(C(C)=O)CC2)ccc1Nc1ncc(Cl)c(Nc2ccc(N3CCN(C(C)=O)CC3)cc2OC)n1 | 22.1 µM (active)
16 | COc1cc2c(NC3CCN(CC4CCCCC4)CC3)nc(N3CCCCC3)nc2cc1OCCOCCN(C)C | 12.3 µM (active)
17 | COc1cc2nc(N3CCCC3)nc(NC3CC3)c2cc1OC | inactive
18 | O=S(=O)(Cc1ccccc1)Nc1ccc(-c2ccc3c(cnn3-c3ccc(F)cc3)c2)c(C(F)(F)F)c1 | inactive
19 | FC(F)(F)c1cccc(N2CCN(C(=S)Nc3ccccn3)CC2)c1 | 1.54 µM (active)
20 | Cc1cc(N2CCOCC2)cc2[nH]c(-c3c(NC[C@@H](O)c4cccc(Cl)c4)cc[nH]c3=O)nc12 | 13.9 µM (active)
21 | COc1cc(N2CCC(N3CCN(C)CC3)CC2)ccc1Nc1ncc(Cl)c(-c2c[nH]c3ccccc23)n1 | 17.5 µM (active)
22 | COc1cc2c(NC3CCN(C(C)C)CC3)nc(N3CCCN(CC4CCCCC4)CC3)nc2cc1OCCCN1CCCC1 | 12.3 µM (active)
23 | O=C(/C=C/c1ccc(O)c(O)c1)OCCc1ccccc1 | 17.3 µM (active)
24 | COc1cc2c(NC3CCN(C(C)C)CC3)nc(N3CCCCC3)nc2cc1OCCOCCN(C)C | 34.5 µM (active)
25 | CCOc1ccccc1N1CC(c2nc3ccccc3n2CCCCOc2cc(C)ccc2C)CC1=O (centres undefined) | inactive
26 | COc1cc2nc(N3CCOCC3)nc(NC(C)C)c2cc1OC | inactive
27 | COc1cc2nc(N3CCN(C(=O)c4ccco4)C4CCCCC43)nc(N)c2cc1OC (centres undefined) | 55.5 µM (active)
28 | COc1cccc(C(=O)NCCNc2nc3cc(C)cc(C)c3cc2C#N)c1 | 44.1 µM (active)
29 | COc1cc2c(NC3CCN(C)CC3)nc(N3CCCN(C)CC3)nc2cc1OCCCN1CCCCC1 | 43.5 µM (active)

Source: PubChem BioAssay AID1645875 (National Center for Advancing Translational Sciences (NCATS), 2021)
